The record followed here is PubChem BioAssay (EPA / NIEHS).

Some compounds were tested as several samples or in several runs, with calls that do not always agree. Activity calls are given as the source filed them. The calls were made as follows: active = hit-call score of the fitted dose curve at least 0.9, where 1 is the maximum; inactive = score below 0.9.

Read-out in this assay: Interleukin-1 alpha (IL1a), IL1A (gene 3552)
As to the kind of experiment: BSK_KF3CT_IL1a: BioMAP Diversity Plus: KF3CT Assay for Interleukin-1 alpha (IL1a) Biomarker Activity (AID 2283070). As to conditions: primary human keratinocytes with fibroblasts; actives raise or lower the signal. In outline:
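Primary skin co-culture (keratinocytes, foreskin fibroblasts), 24 h exposure; ELISA for IL-1a; bidirectional curve fit vs DMSO.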
As to `OCc1c[nH]c2ccccc12`, the result was inactive. Turning to `c1ccc2cc3ccccc3cc2c1`, the outcome was inactive. `COc1cc(C(C)C)c2c(c1)S(=O)(=O)N(COc1cc(=O)n3cccc(OCCN4CCCCC4)c3n1)C2=O`: the concentration at half-maximal activity (AC50) is 5 µM (active). As for `O=S(=O)(O)CCC(F)(F)C(F)(F)C(F)(F)C(F)(F)C(F)(F)C(F)(F)F`, the result was inactive. `Cc1nccn1-c1ccc(Sc2cccc(C3(C(N)=O)CCOCC3)c2)cc1`: the result was inactive. Regarding `CC(C)CC(C)O` (stereo not drawn), the outcome was inactive. Still for that read-out and setting: as for `NC(=O)NN=Cc1ccc([N+](=O)[O-])o1`, the entry is “inactive”. Take `c1ccc(C(O[C@@H]2CCCN(CCc3ccc4c(c3)OCO4)C2)c2ccccc2)cc1`: the outcome was inactive.

Turning to `CCCCOC(=O)c1ccccc1`, the outcome was inactive. Take `FC(F)(F)C(F)(F)C(F)(F)C(F)(F)C(F)(F)C(F)(F)I`: the result was inactive. Still for that read-out and setting: as for `NC(=O)N1c2ccccc2C=Cc2ccccc21`, the entry is “inactive”. For `Cc1nc(-c2ccccn2)ncc1C(=O)Nn1cc(C)c2cc(F)ccc21`, the result was inactive. Regarding `O=C(O)[C@H](O)[C@@H](O)C(=O)O`, the result was inactive. With `Cc1cccc(O)c1C`, the outcome was inactive. Still for that read-out and setting: the result for `C[Si](C)(C)C(F)(F)C(F)(F)C(F)(F)F` reads “inactive”. In the case of `CCOC(N)=O`, the result was inactive.

`OC[C@H]1O[C@@H]2O[C@H]3[C@H](O)[C@@H](O)[C@@H](O[C@H]4[C@H](O)[C@@H](O)[C@@H](O[C@H]5[C@H](O)[C@@H](O)[C@@H](O[C@H]6[C@H](O)[C@@H](O)[C@@H](O[C@H]7[C@H](O)[C@@H](O)[C@@H](O[C@H]1[C@H](O)[C@H]2O)O[C@@H]7CO)O[C@@H]6CO)O[C@@H]5CO)O[C@@H]4CO)O[C@@H]3CO`: the result was inactive.

In the case of `COc1cc2c(c(OC)c1OC)-c1ccc(OC)c(=O)cc1[C@@H](NC(C)=O)CC2`, the result was inactive. For the compound `OCCC(F)(F)C(F)(F)C(F)(F)C(F)(F)F`, the concentration at half-maximal activity (AC50) is 8.32 µM (active) and the outcome was inactive. `O=C(O)c1cccc(C(=O)O)c1`: the outcome was inactive.

In the case of `CNC(C)=O`, the result was inactive. `CCCCCCCC1CCC(=O)O1` (stereo not drawn): the result was inactive.

`O=C1CN(N=Cc2ccc([N+](=O)[O-])o2)C(=O)N1`: the outcome was inactive. Still for that read-out and setting: as for `COS(C)(=O)=O`, the entry is “inactive”; as for `S=P(N1CC1)(N1CC1)N1CC1`, “inactive”; as for `C[C@@H](Oc1ccc(CNC(=O)c2cccnc2Oc2ccc3c(c2)OCO3)c(F)c1)C(=O)O`, “inactive”.

Regarding `O=c1[nH]cnc2c1ncn2[C@H]1CC[C@@H](CO)O1`, the result was inactive.

The term AC50 denotes the midpoint of the concentration-response curve, whichever way the signal moves.
